Source: PubChem
SENP6 block = SENP6 protease inhibition; inhibition, % at 10 µM; 330,000 tested, 1.8% active; Recombinant SENP6 catalytic domain, aminoluciferin luminescence; AID 2599; Q9GZR1;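 active = inhibition above about 50% at the single tested dose, limit read from the data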;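 note: plate controls were DMSO wells with enzyme for no effect and DMSO wells lacking enzyme for full effect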
SENP8 block-1 = inhibitors of human SENP8 protease | AID 2540 | purified SENP8, Z-RLRGG-aminoluciferin cleavage, luminescence | inhibition, % at 10 µM | Q96LD8 | 330,000 tested, 1.2% active; in the data active = inhibition above about 50%
Target sequence (Q96LD8 whole entry, looked up): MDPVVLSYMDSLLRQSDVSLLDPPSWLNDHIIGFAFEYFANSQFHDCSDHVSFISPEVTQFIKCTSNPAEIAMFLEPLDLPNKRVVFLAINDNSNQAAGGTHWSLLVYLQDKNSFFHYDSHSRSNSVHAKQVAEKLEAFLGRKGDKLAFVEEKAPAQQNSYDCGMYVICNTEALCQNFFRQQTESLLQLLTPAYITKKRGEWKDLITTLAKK
SENP7 inh = blocks the human protease SENP7. Q9BQF6. recombinant SENP7, Z-RLRGG-aminoluciferin luminescence, 40 min. inhibition, % at 5 µM. 330,000 tested, 1.5% active. AID 434973;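 active = inhibition above about 50% at the single test dose, limit read from the data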;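 note: plate controls were DMSO with enzyme for no effect and no enzyme buffer wells for full effect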
HSP90 inh = HSP90 refolding inhibition in rabbit reticulocyte lysate. luciferase refolding luminescence, 3 h. inhibition, % at 5.6 µM. 290,000 tested, 0.91% active;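 active = inhibition above the screen-wide mean plus 3 SD, computed separately per campaign, cut at about 16% in these data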;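 note: 0% = DMSO wells and 100% = 60 µM geldanamycin wells; inhibitors lower the luminescence because luciferase stays unfolded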
SENP8 block-2 = inhibitors of human SENP8 protease; 360,000 tested, 0.64% active; inhibition, % at 20 µM; AID 602440; recombinant SENP8, Nedd8 substrate fluorescence; Q96LD8; in the data active = inhibition mostly above about 40%, no sharp cut-off; inactive = mostly below about 27%
SENP8 conf = confirmation of human SENP8 protease inhibitors. Recombinant SENP8, Z-RLRGG-aminoluciferin luminescence, 60 min. 6,200 tested, 40% active. inhibition, % at 12.5 µM. shares compounds with SENP7 inh. AID 488912;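 active = mean inhibition across replicates above about 50%, limit read from the data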
SENP6 confirm = confirmation of human SENP6 protease inhibitors. shares compounds with SENP7 inh. recombinant SENP6, Z-RLRGG-aminoluciferin luminescence. inhibition, % at 12.5 µM. 6,200 tested, 58% active. AID 488915
SENP7 conf = confirmation of human SENP7 protease inhibitors | AID 488917 | 6,200 tested, 69% active | inhibition, % at 12.5 µM | recombinant SENP7, Z-RLRGG-aminoluciferin luminescence, 40 min | shares compounds with SENP7 inh
Casp3 select = caspase-3 inhibition (SENP selectivity assay); purified caspase-3, Z-DEVD-aminoluciferin luminescence, 60 min; 6,200 tested, 60% active; inhibition, % at 12.5 µM; shares compounds with SENP7 inh;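 active = mean inhibition above about 50%, limit read from the data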;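 note: plate controls were enzyme with DMSO for no effect and wells without caspase-3 for full effect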
Target sequence (P42574 28-227 limits assumed): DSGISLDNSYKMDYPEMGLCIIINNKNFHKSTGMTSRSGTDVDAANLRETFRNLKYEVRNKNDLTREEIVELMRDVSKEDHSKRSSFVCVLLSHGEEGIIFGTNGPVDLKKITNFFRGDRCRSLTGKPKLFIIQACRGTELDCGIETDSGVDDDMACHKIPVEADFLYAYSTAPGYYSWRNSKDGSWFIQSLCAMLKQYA
SENP luc ctr = luminescence interference (SENP counter-screen); shares compounds with SENP7 inh; Pre-incubated SENP8/Z-RLRGG-aminoluciferin, luciferase luminescence interference; inhibition, % at 12.5 µM; 6,200 tested, 39% active;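 active = mean inhibition above about 50% when retested at one dose, limit read from the data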;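 note: plate controls were DMSO wells with completed reaction for no effect and substrate without enzyme for full effect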
Active calls of the source: *; · = not tested or not shown. The list is not random: actives were taken first. Their share in the collection is about 2.7%.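 Rule for the calls, unless noted: active = mean inhibition above about 50% in the one-dose retest (limit read from the data); inactive = the rest.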

SMILES	SENP6 block	SENP8 block-1	SENP7 inh	HSP90 inh	SENP8 block-2	SENP8 conf	SENP6 confirm	SENP7 conf	Casp3 select	SENP luc ctr
COc1ccc(C(=O)Oc2ccc[nH]c2=O)cc1	-26.4	-17.1	-2.6	2.2	14.4	·	·	·	·	·
Cc1nn2cc(-c3ccc(Cl)cc3)cnc2c1Cl	-27.1	-9.5	75.9*	-4.1	14.9	10.2	8.2	19.3	35.8	7.1
Cc1ccc(S(=O)(=O)N(C)CC(=O)Nc2ncccc2C)cc1	-6.4	-3.7	-6.5	·	4.8	·	·	·	·	·
Cc1cc2ncc(-c3cccc(Cl)c3)cn2n1	-39.0	-2.0	22.1	-0.7	18.5	·	·	·	·	·
O=S(=O)(c1cc(F)ccc1F)N1CCC2(CC1)OCCN2S(=O)(=O)c1ccccc1	-9.2	2.6	-0.1	·	-3.7	·	·	·	·	·
COc1ccc(-c2nc3cc([N+](=O)[O-])ccc3o2)cc1	33.6	17.0	76.9*	1.5	24.5	30.9	36.0	49.8	59.4*	12.6
CC1CCc2c(sc(NC(=O)COC(=O)c3ccc(NC(=O)CC#N)cc3)c2C#N)C1 (configuration not stated)	-17.9	-8.9	12.9	·	-39.4	·	·	·	·	·
Cc1ccsc1C(=O)OCC(=O)Nc1sccc1C(N)=O	37.8	47.7	66.8*	-2.8	-1.3	56.1*	58.0*	78.9*	66.8*	24.4
O=C(CN(C(=O)CCC(=O)Nc1nccs1)c1ccc2c(c1)OCO2)NCc1ccc(F)cc1	-3.2	6.0	-0.6	1.6	14.3	·	·	·	·	·
O=C(O)c1cc(-c2ccc3ccccc3c2)nc2ccc(F)cc12	72.8*	66.0*	32.9	-6.7	-369.0	-2.1	5.8	14.4	9.4	24.0
CSc1cccc(NC(=S)N2CCC(N(C)C(C)C)CC2)c1	-9.6	-3.5	-5.1	2.0	11.8	·	·	·	·	·
O=C1c2ccccc2C(=O)N1/N=C/c1ccc(O)c(O)c1	65.6*	50.7*	45.6	-3.2	12.0	6.4	41.0	82.2*	70.0*	64.4*
Nc1ccc(Oc2ccc3c(c2)C(=O)NC3=O)cc1	-1.3	6.4	3.9	-0.2	16.4	·	·	·	·	·
O=C(COC(=O)COc1ccccc1)Nc1ncc([N+](=O)[O-])s1	90.6*	88.0*	76.1*	·	12.7	90.4*	89.3*	98.9*	91.7*	90.1*
CCN(CC)c1ccc(C2NC(=O)c3ccccc3N2)cc1 (configuration not stated)	·	·	·	·	-494.1	·	·	·	·	·
Cc1cc(NC(=O)c2cc(-c3ccccc3)on2)no1	-22.1	-3.1	10.6	-6.0	1.1	·	·	·	·	·
CCN(CC)c1ccc(NC(=O)c2cccc(C)c2)cc1S(=O)(=O)Nc1ccccc1OC	-9.1	1.6	-5.6	4.2	5.0	·	·	·	·	·
Cc1ncoc1C(=O)Nc1cccc(Cl)c1	50.2*	34.9	63.9*	-4.5	7.4	60.2*	58.5*	86.0*	79.8*	56.9*
O=C(N/N=C/c1cc2c(cc1Cl)OCO2)c1cccc(Br)c1	50.8*	5.4	47.6	0.7	-139.2	14.9	21.6	32.7	31.2	7.7
NS(=O)(=O)c1ccc(NC(=O)c2ccc(CSc3ccccc3)o2)cc1	-0.5	0.0	-1.6	-0.1	10.2	·	·	·	·	·
O=C(O)c1ccc(-c2nc(-c3ccccc3Cl)cs2)cc1	97.5*	95.5*	94.3*	1.1	-30.1	98.1*	98.9*	102.3*	97.2*	93.4*
COCCn1c(SCC#N)nnc1-c1ccccc1O	-2.9	4.9	3.1	2.6	17.9	·	·	·	·	·
Cc1cc(C(C)(C)C)cc(C)c1Cn1c2[n+](c3ccc(C(F)(F)F)cc31)CCCCC2	-12.4	3.7	10.2	3.8	15.7	·	·	·	·	·
Cc1nn(CC(=O)O)c(C)c1Cl	0.8	6.7	94.8*	0.9	10.1	-10.2	-2.9	-6.4	2.0	3.6
CC(C)n1c(C(F)(F)F)nc2cc(C(=O)N3CCOCC3)ccc21	-0.5	-4.2	-7.5	-6.1	13.2	·	·	·	·	·
SMILES	SENP6 block	SENP8 block-1	SENP7 inh	HSP90 inh	SENP8 block-2	SENP8 conf	SENP6 confirm	SENP7 conf	Casp3 select	SENP luc ctr
O=C(O)/C=C/c1cccc(NC(=O)c2ccccc2)c1	72.3*	47.7	69.4*	5.5	19.0	69.1*	66.0*	89.9*	90.9*	70.6*
O=C(Nc1cc(S(=O)(=O)Nc2ccc(Cl)cc2)ccc1O)c1ccc(S(=O)(=O)N2CCCCCC2)cc1	-10.3	1.0	2.4	0.7	-6.0	·	·	·	·	·
Nc1nc(-c2cc(-c3ccccc3)no2)cs1	96.4*	94.6*	96.0*	1.4	-6.9	96.6*	97.3*	102.0*	95.0*	83.3*
COc1cc(N=Nc2ccc3ccccc3c2)ccc1O	96.6*	93.6*	94.8*	-7.1	6.3	94.5*	95.9*	101.0*	73.4*	94.2*
COC(=O)[C@]12CCCCC=C1N(Cc1ccc(Cl)cc1Cl)C(=O)[C@H](CC(=O)NCc1ccc(OC)c(OC)c1)C2	·	·	·	·	6.1	·	·	·	·	·
COc1ccc(-c2csc(-n3cccn3)n2)cc1	81.4*	72.4*	80.3*	-3.2	8.6	10.5	78.7*	96.2*	65.3*	68.6*
CCCCOc1cccc(-c2cc(C(=O)NNC(=S)NCC)c3ccccc3n2)c1	-1.6	-16.4	-15.0	-1.8	-95.6	·	·	·	·	·
O=C1C(c2ccncc2)=C(O)c2ccccc21	85.2*	72.8*	72.4*	16.4*	26.9	84.3*	82.7*	96.1*	91.0*	66.7*
COc1ccc2c(c1OC)C(=O)OC2Nc1nc(-c2cc3cc([N+](=O)[O-])ccc3oc2=O)cs1 (configuration not stated)	60.3*	52.0*	65.4*	-2.5	11.1	-7.2	-8.8	1.7	22.4	4.7
CCCN1C(=O)c2ccccc2NC1c1ccc(OC)c(CSc2ccccn2)c1 (configuration not stated)	11.5	5.2	9.2	-2.2	-310.0	·	·	·	·	·
[O-][n+]1cccc2c(Br)cc(Br)c(O)c21	80.9*	17.8	7.4	0.6	-92.7	-1.1	8.9	-4.8	7.3	1.8
COc1ccc(Cl)cc1NC(=S)NNC(=O)c1cccs1	85.6*	65.7*	81.3*	0.6	-36.3	-2.0	-0.2	14.4	-1.6	26.8
Cc1ccc(C(=O)c2coc3ccc(OCC(=O)O)cc23)cc1	66.0*	33.2	28.7	1.3	19.0	47.1	43.1	77.0*	78.5*	65.7*
NC(=O)CSc1nnc(COc2ccccc2)n1N	1.2	1.1	2.5	2.9	21.6	·	·	·	·	·
COc1ccccc1NC(=S)NNC(=O)c1ccccc1Br	75.3*	46.5	70.6*	-4.6	-13.2	20.8	15.7	15.0	6.5	14.7
CC(C)c1ccc(OCC(=O)NCc2ccco2)cc1	5.9	3.5	2.4	-1.6	9.5	·	·	·	·	·
COc1cc(SC)ccc1C(=O)Nc1ccc(C)cc1	-13.3	2.3	7.1	2.1	7.1	·	·	·	·	·
COc1ccc(-c2cn3c4c(sc3n2)CCCC4)cc1	57.4*	45.5	53.0*	14.9	16.7	69.3*	68.5*	88.6*	54.0*	39.3
